Among the test systems are MOLT-4 leukemia; RPMI-8226 leukemia; OVCAR-8 ovarian; OVCAR-5 ovarian; OVCAR-4 ovarian; SK-OV-3 ovarian; IGROV1 ovarian; OVCAR-3 ovarian; HS 578T breast; NCI/ADR-RES ovarian; T-47D breast; BT-549 breast; MDA-MB-435 melanoma; SW-620 colon; MCF7 breast; HCT-116 colon; HCC-2998 colon; KM12 colon.
Common to all, as to experiment: NCI-60 one-dose screen, 48 h (100 = growth as untreated, 0 = no growth, -100 = all killed)
Common to all, as to settings: 10 µM unless noted

Compounds without any hit were thinned out: in the full panel of roughly 83,000, 20% have a hit.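 Negative percent growth values reflect cell death: -40 means 40% of the cells present at the start died, and -100 means all died.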 Unmarked numbers belong to inactive results. Calls of active or inactive are those of the source. How the source made its calls: active means growth percent below 10; inactive means the rest.

On to `ClCCN(CCCl)c1ccc(/C=N/Nc2ncnc3nc[nH]c23)cc1`, for which the growth is 26.3% with MOLT-4 leukemia; 91.9% with RPMI-8226 leukemia; 80% in the assay with OVCAR-8 ovarian; 124% in the assay on OVCAR-5 ovarian; 80.3% in the assay with OVCAR-4 ovarian; 82.6% in the assay on SK-OV-3 ovarian. For the same compound, the growth in the assay on IGROV1 ovarian is 28.3%; in the assay on OVCAR-3 ovarian, 98.5%; in the assay on HS 578T breast, 151%; in the assay with NCI/ADR-RES ovarian, 98.4%; in the assay on T-47D breast, 59.8%; in the assay with BT-549 breast, 95%. Besides, the growth was 79.9% in the assay with MDA-MB-435 melanoma; 77.6% in the assay on SW-620 colon; 42.5% in the assay with MCF7 breast; 78.4% in the assay with HCT-116 colon; 94.6% with HCC-2998 colon; 96.6% in the assay on KM12 colon.

In the case of `COC(=O)[C@@H](C)C[C@H](Cc1ccccc1)NC(=O)c1csc([C@@H](C[C@H](C(C)C)N(C)C(=O)[C@@H](NC(=O)CN(C)C)C2CC2)OC(C)=O)n1`, the growth was 16.6% with MOLT-4 leukemia; 34.3% in the assay on RPMI-8226 leukemia; 20.1% in the assay on OVCAR-8 ovarian; 56.3% in the assay with OVCAR-5 ovarian; 54.4% in the assay on OVCAR-4 ovarian; 42.2% in the assay on SK-OV-3 ovarian. For the same compound, the growth in the assay with IGROV1 ovarian was 28.4%; in the assay on OVCAR-3 ovarian, 1.63% (active); with HS 578T breast, 32.3%; in the assay with NCI/ADR-RES ovarian, 54.7%; with T-47D breast, 72.8%; with BT-549 breast it was -21.1% (active). In addition, the growth in the assay on MDA-MB-435 melanoma was 0.597% (active); with SW-620 colon, 35.8%; in the assay with MCF7 breast, 17.7%; in the assay with HCT-116 colon, 3.84% (active); in the assay with HCC-2998 colon, 16%; in the assay with KM12 colon, 7.64% (active).

For the compound `CCCCOc1ccc(C(N)Cc2ccccc2)cc1` (centres undefined), the growth was 85.5% with MOLT-4 leukemia; 80.5% in the assay on RPMI-8226 leukemia; 97.6% in the assay with OVCAR-8 ovarian; 95.9% with OVCAR-5 ovarian; 107% in the assay on OVCAR-4 ovarian; 114% in the assay with SK-OV-3 ovarian. The growth is 88.2% in the assay on IGROV1 ovarian; 102% in the assay on OVCAR-3 ovarian; 91% with HS 578T breast; 105% in the assay on NCI/ADR-RES ovarian; 92.5% with T-47D breast; 101% in the assay with BT-549 breast. In addition, the growth in the assay with MDA-MB-435 melanoma was 43.2%; in the assay on SW-620 colon, 87.5%; in the assay with MCF7 breast, 81.7%; in the assay with HCT-116 colon it was 86.4%; in the assay on HCC-2998 colon, 29.9%; in the assay on KM12 colon it was 98.5%.

For the compound `CCCCCCCOC(C(=O)OCCN(CC)CC)(c1ccccc1)c1ccccc1`, the growth with MOLT-4 leukemia is 70.3%; in the assay with RPMI-8226 leukemia it was 72.4%; in the assay with OVCAR-8 ovarian, 104%; in the assay on OVCAR-5 ovarian, 91.3%; in the assay on OVCAR-4 ovarian, 81.6%; in the assay on SK-OV-3 ovarian it was 104%. The growth is 68.7% with IGROV1 ovarian; 94.1% in the assay with OVCAR-3 ovarian; 94.5% with HS 578T breast; 97.8% in the assay on NCI/ADR-RES ovarian; 86% with T-47D breast; 88.3% in the assay with BT-549 breast. The growth in the assay on MDA-MB-435 melanoma was 98.2%; with SW-620 colon, 77.3%; with MCF7 breast it was 115%; in the assay on HCT-116 colon it was 58%; in the assay on HCC-2998 colon, 88.5%; in the assay on KM12 colon it was 78.4%.

In the case of `CNC12C3C4C1C1C2C3C41C(=O)N[C@H](C(=O)N(C)[C@H](C[C@@H](OC(C)=O)c1nc(C(=O)N[C@@H](Cc2ccccc2)C[C@H](C)C(=O)OC)cs1)C(C)C)C1CC1` (some centres undefined), the growth with MOLT-4 leukemia was -1.54% (active); in the assay on RPMI-8226 leukemia it was -6.94% (active); with OVCAR-8 ovarian it was 20.1%; in the assay on OVCAR-5 ovarian it was 56.6%; in the assay with OVCAR-4 ovarian, 44.5%; with SK-OV-3 ovarian it was 40.7%. For the same compound, the growth with IGROV1 ovarian is 17%; in the assay with OVCAR-3 ovarian, -32.9% (active); in the assay on HS 578T breast, 32.3%; with NCI/ADR-RES ovarian, 62%; in the assay with T-47D breast, 50.9%; in the assay with BT-549 breast, -34.7% (active). Also, the growth is -18.5% (active) in the assay with MDA-MB-435 melanoma; 53.1% in the assay on SW-620 colon; 15.7% in the assay with MCF7 breast; 2.93% (active) in the assay on HCT-116 colon; -60.8% (active) in the assay with HCC-2998 colon; -9.24% (active) in the assay on KM12 colon.

Take `COc1ccc(/C=C/c2cc(OC)c(OC)c(OC)c2)cc1NC(=O)/C=C/c1ccc(F)cc1`: the growth was 13.5% in the assay with MOLT-4 leukemia; 51.8% in the assay on RPMI-8226 leukemia; 36.7% in the assay on OVCAR-8 ovarian; 57.5% with OVCAR-5 ovarian; 61.4% with OVCAR-4 ovarian; -29% (active) in the assay on SK-OV-3 ovarian. Moreover, the growth with IGROV1 ovarian is 46.9%; in the assay on OVCAR-3 ovarian it was -10.9% (active); in the assay with HS 578T breast it was 5.66% (active); in the assay with NCI/ADR-RES ovarian it was -3.74% (active); in the assay with T-47D breast, 32.1%; in the assay with BT-549 breast, 35.1%. Besides, the growth in the assay with MDA-MB-435 melanoma was -41.4% (active); with SW-620 colon it was 30.5%; in the assay on MCF7 breast it was 20.6%; with HCT-116 colon, 23%; in the assay with HCC-2998 colon, 17.2%; with KM12 colon it was 25%.

In the case of `C[C@@]1(CCCCCCCCCc2ccc(O)cc2)C[C@]2(C)OC(=O)C[C@@H]2OO1`, the growth is 78% with MOLT-4 leukemia; 83% with RPMI-8226 leukemia; 94.5% in the assay on OVCAR-8 ovarian; 94.7% with OVCAR-5 ovarian; 85.5% in the assay with OVCAR-4 ovarian; 122% in the assay on SK-OV-3 ovarian. The growth in the assay with IGROV1 ovarian is -51.3% (active); in the assay on OVCAR-3 ovarian, 126%; with HS 578T breast, 92.9%; with NCI/ADR-RES ovarian, 53.4%; in the assay on T-47D breast, 83.9%; in the assay on BT-549 breast it was 102%. Also, the growth is 109% with MDA-MB-435 melanoma; 103% in the assay with SW-620 colon; 117% with MCF7 breast; 77.5% with HCT-116 colon; 105% in the assay on HCC-2998 colon; 127% with KM12 colon.

On to `Clc1cccc(NCOOC2(OOCNc3cccc(Cl)c3)CCCCC2)c1`, for which the growth was 72.4% with MOLT-4 leukemia; 53.1% in the assay with RPMI-8226 leukemia; 30.3% with OVCAR-8 ovarian; 82.5% with OVCAR-5 ovarian; 107% with OVCAR-4 ovarian; 94.7% with SK-OV-3 ovarian. The growth was -33.2% (active) in the assay on IGROV1 ovarian; 79.7% in the assay with OVCAR-3 ovarian; 98.4% with HS 578T breast; 36.8% with NCI/ADR-RES ovarian; 62% in the assay on T-47D breast; 78% in the assay on BT-549 breast. The growth with MDA-MB-435 melanoma is 78.7%; in the assay on SW-620 colon, 98.8%; with MCF7 breast it was 65.3%; with HCT-116 colon, 61.2%; with HCC-2998 colon it was 95.4%; in the assay on KM12 colon, 51.4%.

The values are drawn from PubChem BioAssay (NCI).
